Inconclusive results are not listed. A call without a number means that no potency is given here. Active and inactive are the calls of the source. Unless noted, the call rests on the fitted dose curve; in most records, active means well fitted curve in the direction sought with a large enough effect in the repeat runs; inconclusive means weak or mixed curves; inactive means no such curve, though single readings can be large; an effect the other way counts as inactive or inconclusive.
Columns and labels:
[1] = qHTS assay to identify small molecule antagonists of the estrogen related receptor (ERR) signaling pathway (AID 1224819; further: nearly all actives have a fitted effect of over 50% in size; further: potency means the concentration at half of the fitted maximal effect)
Method in brief: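 ERR reporter cell line (NTP) plated at 2,000 cells/well, settled 6 h at 37C/5% CO2, then exposed to LOPAC compounds for 18 h at 37C. One-Glo luciferase luminescence read after 30 min at room temperature.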

[2] = system: estrogen-related receptor alpha (ERRalpha) with PGC-1alpha coactivator, human; test: qHTS assay to identify small molecule antagonists of the estrogen related receptor signaling pathway with the pleiotropic PPARgamma coactivator (PGC) (AID 1224821; calls by dose curve; further: nearly all actives have a fitted effect of over 50% in size; further: potency means the concentration at half of the fitted maximal effect)
Method in brief: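 Luminescence from One-Glo luciferase reagent (30 min, room temperature) measured after 18 h compound treatment at 37 °C. Cells carry the PGC/ERR reporter and were seeded 6 h prior to dosing.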

[3] = qHTS assay to identify small molecule antagonists of the estrogen related receptor signaling pathway with the pleiotropic PPARgamma coactivator (PGC) cell viability counter screen (AID 1224822; further: potency means the concentration at half of the fitted maximal effect;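 further: viability read after 17.5 h compound exposure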)
Method in brief: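 Cytotoxicity in the PGC/ERR cell line is assessed with CellTiter-Fluor, read as fluorescence intensity 30 min after reagent addition, following 17.5 h compound treatment at 37 C.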

[4] = qHTS assay to identify small molecule agonists of the estrogen related receptor signaling pathway with the pleiotropic PPARgamma coactivator (PGC) (AID 1224823); further: potency means the concentration at half of the fitted maximal effect
Method in brief: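 Luminescence from One-Glo reagent (30 min, room temperature) was read after 18 h compound treatment at 37 C of PGC/ERR cells plated 6 h beforehand; compounds delivered in DMSO by pin tool.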

[5] = qHTS assay to identify small molecule agonists of the estrogen related receptor (ERR) signaling pathway (AID 1224820)
Method in brief: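 After 6 h plating (2,000 cells/well) and 18 h compound treatment at 37 C, ERR cells were lysed with One-Glo and luminescence read after 30 min at room temperature.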

Row | SMILES | Potency [1] | Potency [2] | Potency [3] | Potency [4] | Potency [5]
1 | COc1cc(/C=C(\C#N)C(=O)c2ccc(O)c(O)c2)cc(I)c1O | inactive | inactive | inactive | inactive | –
2 | Cc1cccc(C)c1OCC(N)C(C)C (stereo not given) | inactive | inactive | inactive | inactive | –
3 | C=CCN1CCc2c(cc(O)c(O)c2Cl)C(c2ccccc2)C1 (stereo not given) | – | inactive | inactive | inactive | inactive
4 | CC(C)(C)c1ccc(S(=O)(=O)/C=C/C#N)cc1 | inactive | – | – | inactive | inactive
5 | C=C1C(=O)O[C@@H]2[C@H]3O[C@]3(C)CCC=C(C)CC[C@@H]12 | inactive | – | – | inactive | –
6 | O=c1[nH]c2cc(C(F)(F)F)ccc2n1-c1cc(C(F)(F)F)ccc1O | – | inactive | inactive | inactive | inactive
7 | CC(C)N(CCC(=O)c1ccc2ccccc2c1)Cc1ccccc1 | – | 19.9 µM (active) | – | inactive | inactive
8 | CN(C)c1cc2c(Nc3ccc4c(cnn4Cc4ccccc4)c3)ncnc2cn1 | 13.3 µM (active) | – | – | inactive | inactive
9 | Cc1cc(Cl)ccc1OCCCC(=O)NO | – | inactive | – | – | inactive
10 | COC(=O)C1=C(C)NC(C)=C(C(=O)OC)C1c1cccc(NC(=O)NCCCN2CCC(c3cccc(OC)c3)CC2)c1 | – | 31 µM (active) | 20.3 µM (active) | inactive | inactive
11 | O=[N+]([O-])c1ccc(-c2nc(-c3ccc(F)cc3)c(-c3ccncc3)[nH]2)cc1 | 13.3 µM (active) | – | – | inactive | inactive
12 | CC(C)C[C@H](NC(=O)[C@@H](O)[C@H](N)Cc1ccccc1)C(=O)O | – | 6.94 µM (active) | inactive | inactive | inactive
13 | CC(=O)/C=C1\C(=O)N(C)c2ccccc21 | – | 28.7 µM (active) | – | inactive | inactive
14 | Nc1nc(OCC2CCCCC2)c2[nH]cnc2n1 | – | inactive | inactive | inactive | inactive
15 | CCCCOC(=O)NS(=O)(=O)c1sc(CC(C)C)cc1-c1ccc(Cn2c(CC)nc3c(C)cc(C)nc32)cc1 | 11.9 µM (active) | – | – | inactive | inactive
16 | N#C/C(=C\c1ccc(O)c(O)c1)C(=O)Nc1ccccc1 | inactive | inactive | – | – | –
17 | CC1(C)C(=O)N(CCN2CCC(C(=O)c3ccc(F)cc3)CC2)c2ccccc21 | 21.1 µM (active) | – | – | inactive | inactive
18 | CCCCCCCCCCC(C)(C)C(=O)Nc1c(OC)cc(OC)cc1OC | – | inactive | inactive | inactive | inactive
19 | N#C/C(=C\c1ccc(-c2cc(Cl)ccc2Cl)o1)C(=O)Nc1cccc2ncccc12 | – | inactive | 14.4 µM (active) | – | inactive

Row | SMILES | Potency [1] | Potency [2] | Potency [3] | Potency [4] | Potency [5]
20 | CC(C)(C)c1ccc(/C=C/C(=O)Nc2ccc3c(c2)OCCO3)cc1 | – | inactive | inactive | inactive | inactive
21 | O=C1Nc2ccc(I)cc2/C1=C/c1cc(Br)c(O)c(Br)c1 | – | inactive | inactive | inactive | inactive
22 | O=C(NOCC1CC1)c1cc(Br)c(F)c(F)c1Nc1ccc(I)cc1Cl | 2.98 µM (active) | – | – | inactive | inactive
23 | COC1=C(OC)C(=O)c2ccccc2C1=O | 11 µM (active) | – | – | inactive | inactive
24 | S=C(S)N1CCCC1 | – | 3.22 µM (active) | 0.287 µM (active) | inactive | inactive
25 | COc1ccccc1N1CCN(CCN(C(=O)c2ccc(F)cc2)c2ccccn2)CC1 | – | inactive | inactive | inactive | inactive
26 | O=C(c1ccc2c(c1)OCCO2)N1CCCCC1 | inactive | inactive | inactive | inactive | –
27 | NC(=NCc1ccccc1)NC(=O)c1nc(Cl)c(N)nc1N | – | inactive | – | – | inactive
28 | CN(C)S(=O)(=O)c1ccc2c(c1)/C(=C/c1cc3c([nH]1)CCCC3)C(=O)N2 | – | inactive | inactive | 23.7 µM (active) | inactive
29 | CCCC(=O)NCCc1c2n(c3ccc(OC)cc13)CCCc1ccccc1-2 | 20.3 µM (active) | – | – | inactive | inactive
30 | O=C(c1ccc(Cl)cc1)N1CCN(c2ccc([N+](=O)[O-])c3ncccc23)CC1 | 7.5 µM (active) | – | – | inactive | inactive
31 | Nc1nc2ccc(Cl)cc2c2nc(-c3ccco3)nn12 | – | inactive | inactive | inactive | inactive
32 | C[C@H](Cc1ccc(O)c(O)c1)[C@@H](C)Cc1ccc(O)c(O)c1 | – | inactive | inactive | inactive | inactive
33 | Oc1cc2c(c(Cl)c1O)CCNCC2c1ccccc1 (stereo not given) | 8.41 µM (active) | – | – | inactive | inactive
34 | CCc1ccc(/C=C2/SC(=S)NC2=O)cc1 | inactive | – | – | inactive | inactive
35 | CCCCN(CC)c1nc(C)nc2c1c(C)cn2-c1c(C)cc(C)cc1C | – | 12.8 µM (active) | 16.8 µM (active) | inactive | inactive
36 | CCN(c1nc(N)c(C(=O)N=C(N)N)nc1Cl)C(C)C | 9.81 µM (active) | – | – | inactive | inactive
37 | COc1ccc(C(=O)/C(Cc2cc(OC)c(OC)c(OC)c2)=C(\C(=O)O)c2ccc3c(c2)OCO3)cc1 | 10.2 µM (active) | – | 18.8 µM (active) | inactive | inactive
